Source: PubChem BioAssay (Tox21)
Inconclusive results are not listed. Activity calls are given as the source filed them. Unless noted, calls follow the shape of the full dose curve.

Key:
[1] = biological target: Thyrotropin receptor (Homo sapiens) (UniProt P16473); assay: qHTS assay to identify small molecule agonists of the thyroid stimulating hormone receptor (TSHR) signaling pathway (AID 1224843); also: nearly all actives have a fitted effect of over 45% in size
Method in brief: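 HEK293 cells stably bearing the thyrotropin receptor were plated at 800 cells/well and challenged with compound (30 min, RT). Accumulated cAMP was quantified via cAMP-d2 competing for cryptate-tagged antibody.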

[2] = qHTS assay to identify small molecule agonists of the hypoxia (HIF-1) signaling pathway - cell viability counter screen (AID 1224844); also: nearly all actives have a fitted effect of over 50% in size
Method in brief: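 ME-180 HRE-bla cells, 2,000/well, 0.5% dialyzed FBS; 5 hr settle, 17 hr compound at 37C/5% CO2; CCF4-AM reporter read first, then CellTiter-Glo luminescence after 30 min RT.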

[3] = qHTS assay to identify small molecule agonists of H2AX (AID 1224845; active = well fitted activation curve with a large enough effect in the signal ratio in the repeat runs, not every such curve was filed as active; the % refers to the signal ratio)
Method in brief: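 Phospho-H2AX Ser139 measured by HTRF (ex 320 nm; em 665 and 620 nm) after 24 hr antibody incubation. Compounds, 15 concentrations, 0.76% DMSO, were applied to CHO-K1 cells for 3hr at 37C before lysis.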

[4] = qHTS assay to identify small molecule agonists of the hypoxia (HIF-1) signaling pathway (AID 1224846; active = well fitted activation curve with a large enough effect in the signal ratio in the repeat runs, not every such curve was filed as active; the % refers to the signal ratio)
Method in brief: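 Cell line: CellSensor HRE-bla ME-180; 2,000 cells/well; 0.5% dialyzed FBS; 5 h preincubation; DMSO compound pin transfer; 17 h, 37C, 5% CO2; CCF4-AM added; bla FRET signal scored for activation.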

[5] = qHTS assay to identify small molecule agonists of H2AX - cell viability counter screen (AID 1224847);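 also: wild-type CHO-K1 cells; top concentration of the series differs between compounds; nearly all actives have a fitted effect of over 30% in size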
Method in brief: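 CHO-K1 cells plated overnight at 37C, then exposed 3 h at 37C to compounds at 15 concentrations (0.76% DMSO final). Viability by CellTiter-Glo luminescence after 30 min at room temperature.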

[6] = qHTS assay to identify small molecule antagonists of the estrogen related receptor (ERR) signaling pathway from Tox21 library (AID 1224848; active = well fitted curve in the direction sought with a large enough effect in the repeat runs; an effect the other way counts as inactive or inconclusive; also: nearly all actives have a fitted effect of over 50% in size)
Method in brief: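 Reading was by luminescence 30 min after ONE-Glo addition. Before that, ERR cells at 2,000 per well had rested 6 h at 37 C/5% CO2 and then received pin-tooled compounds in DMSO for 18 h at 37 C.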

[7] = qHTS assay to identify small molecule agonists of the estrogen related receptor (ERR) signaling pathway from Tox21 library (AID 1224849); settings: ERR reporter cell line, ONE-Glo luciferase, 18 h; at 92.4 µM (top of the series) unless noted; also: nearly all actives have a fitted effect of over 15% in size
Method in brief: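 ERR cells, 6 h pre-incubation 37 C/5% CO2; cpd in DMSO pinned; 18 h 37 C; ONE-Glo added, 30 min RT; luminescence read. Agonist mode, qHTS.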

[8] = qHTS RealTime-Glo MT Cell Viability Assay in HepG2 cells - 24 hour (AID 1224867; active = well fitted curve in the direction sought with a large enough effect in the repeat runs; an effect the other way counts as inactive or inconclusive; also: nearly all actives have a fitted effect of over 50% in size)
Method in brief: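 Viability was tracked continuously by NanoLuc luminescence from prosubstrate reduced by living HepG2 cells, at successive time points over 40 h of compound exposure. Cells with reagent were preincubated 5 h at 37 °C before compound addition.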

[9] = qHTS RealTime-Glo MT Cell Viability Assay in HEK293 cells - 32 hour (AID 1224868; active = well fitted curve in the direction sought with a large enough effect in the repeat runs; an effect the other way counts as inactive or inconclusive; also: top concentration of the series differs between compounds; nearly all actives have a fitted effect of over 50% in size)
Method in brief: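 Viability tracked continuously by luminescence as live cells reduce a prosubstrate for NanoLuc; HEK293 cells preincubated 5 h, compound-treated at 37 C, and read at 0, 8, 16, 24, 32 and 40 h.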

[10] = A CellTox Green Cytotoxicity Assay to monitor cytotoxicity in HEK293 cells - 0 hour (AID 1224869; active = well fitted curve in the direction sought with a large enough effect in the repeat runs; an effect the other way counts as inactive or inconclusive; also: nearly all actives have a fitted effect of over 50% in size)
Method in brief: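 Nonlytic real-time cytotoxicity: HEK293 + CellTox Green reagent plated, 5 h preincubation, pintool compound addition (23 nL in DMSO), 37 C for 40 h, fluorescence measured at successive time points.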
% is scaled to controls: 0 for no effect and ±100 for the full control effect.

Sequence of Thyrotropin receptor (Homo sapiens) (P16473 whole entry, looked up): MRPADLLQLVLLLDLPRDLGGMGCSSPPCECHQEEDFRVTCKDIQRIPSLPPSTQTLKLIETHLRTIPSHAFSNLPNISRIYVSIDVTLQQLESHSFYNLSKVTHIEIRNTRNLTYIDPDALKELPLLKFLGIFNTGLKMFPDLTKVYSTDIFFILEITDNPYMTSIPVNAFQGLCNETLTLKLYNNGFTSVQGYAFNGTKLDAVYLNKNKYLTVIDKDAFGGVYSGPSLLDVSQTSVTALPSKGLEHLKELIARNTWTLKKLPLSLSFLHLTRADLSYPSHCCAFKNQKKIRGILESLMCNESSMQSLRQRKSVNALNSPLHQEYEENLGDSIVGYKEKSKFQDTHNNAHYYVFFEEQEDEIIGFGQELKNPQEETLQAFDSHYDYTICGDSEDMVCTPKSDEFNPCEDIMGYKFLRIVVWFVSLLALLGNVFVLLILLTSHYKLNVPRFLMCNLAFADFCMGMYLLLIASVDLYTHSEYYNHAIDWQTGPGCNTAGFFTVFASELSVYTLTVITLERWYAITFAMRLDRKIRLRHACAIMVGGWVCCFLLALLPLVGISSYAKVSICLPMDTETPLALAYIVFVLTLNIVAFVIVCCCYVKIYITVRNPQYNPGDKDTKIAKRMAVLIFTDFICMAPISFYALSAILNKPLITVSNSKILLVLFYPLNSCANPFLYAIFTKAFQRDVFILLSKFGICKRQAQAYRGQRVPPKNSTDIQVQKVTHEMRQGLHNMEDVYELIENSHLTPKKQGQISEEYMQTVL

Cc1ccccc1N=O
inactive: Potency [1] | outcome [2] | outcome [3] | outcome [4] | Potency [5] | Potency [6] | activity change, positive = activation [7] 6.56% | outcome [8] | Potency [9] | outcome [10]

C=C(C)C(=O)OCCOP(=O)(O)OCCOC(=O)C(=C)C
inactive: Potency [1] | outcome [2] | outcome [3] | outcome [4] | Potency [5] | Potency [6] | activity change, positive = activation [7] 5.76% | outcome [8] | Potency [9] | outcome [10]

O=C1c2cccc3c2[C@H](CCC3)CN1[C@@H]1CN2CCC1CC2
inactive: Potency [1] | outcome [2] | outcome [3] | outcome [4] | Potency [5] | Potency [6] | outcome [8] | outcome [10]
active: activity change, positive = activation [7] 20.8% [at 42.5 µM]

CC(=O)NCc1c(I)c(NC(C)=O)c(I)c(C(=O)O)c1I
inactive: Potency [1] | outcome [2] | outcome [3] | outcome [4] | Potency [5] | Potency [6] | activity change, positive = activation [7] 6.18% [at 42.5 µM] | outcome [8] | Potency [9] | outcome [10]

CCCCCCCCCCl
inactive: Potency [1] | outcome [2] | outcome [3] | outcome [4] | Potency [5] | Potency [6] | activity change, positive = activation [7] 2.84% | outcome [8] | Potency [9] | outcome [10]

COc1ccc(OC)c(Cl)c1
inactive: Potency [1] | outcome [2] | outcome [3] | outcome [4] | Potency [5] | Potency [6] | activity change, positive = activation [7] -2.23% | outcome [8] | Potency [9] | outcome [10]

COC(=O)CCc1ccc(OCC(O)CNC(C)C)cc1 (centres undefined)
inactive: Potency [1] | outcome [2] | outcome [3] | outcome [4] | Potency [5] | Potency [6] | activity change, positive = activation [7] 8.83% [at 42.5 µM] | outcome [8] | Potency [9] | outcome [10]

C=C1CC/C=C(\C)CC[C@@H]2[C@@H]1CC2(C)C
inactive: Potency [1] | outcome [2] | outcome [3] | outcome [4] | Potency [5] | Potency [6] | activity change, positive = activation [7] 0.265% | outcome [8] | Potency [9] | outcome [10]

CCn1ccc(NS(=O)(=O)c2ccc(N)cc2)nc1=O
inactive: Potency [1] | outcome [2] | outcome [3] | outcome [4] | Potency [5] | Potency [6] | activity change, positive = activation [7] 3.61% [at 42.5 µM] | outcome [8] | Potency [9] | outcome [10]

CNC(=O)[C@H]1O[C@@H](n2cnc3c(NCc4cc(Cl)ccc4OCc4cc(C)no4)ncnc32)[C@H](O)[C@@H]1N
inactive: Potency [1] | outcome [2] | outcome [3] | outcome [4] | Potency [5] | Potency [6] | activity change, positive = activation [7] -1.8% | outcome [8] | Potency [9] | outcome [10]

COc1ccc(Br)c(C)c1
inactive: Potency [1] | outcome [2] | outcome [3] | outcome [4] | Potency [5] | Potency [6] | activity change, positive = activation [7] -0.068% | outcome [8] | Potency [9] | outcome [10]

COc1cc(C(=S)N2CCOCC2)cc(OC)c1OC
inactive: Potency [1] | outcome [2] | outcome [3] | outcome [4] | Potency [5] | Potency [6] | activity change, positive = activation [7] -0.791% [at 42.5 µM] | outcome [8] | Potency [9] | outcome [10]

O=C(CS(=O)Cc1ccco1)NC/C=C\COc1cc(CN2CCCCC2)ccn1 (centres undefined)
inactive: Potency [1] | outcome [2] | outcome [3] | outcome [4] | Potency [5] | Potency [6] | activity change, positive = activation [7] 7.25% [at 42.5 µM] | outcome [8] | Potency [9] | outcome [10]

CC(C)CC(C)CC(C)CC(C)COC(=O)c1ccccc1C(=O)OCC(C)CC(C)CC(C)CC(C)C (centres undefined)
inactive: Potency [1] | outcome [2] | outcome [3] | outcome [4] | Potency [5] | Potency [6] | activity change, positive = activation [7] -6.15% | outcome [8] | Potency [9] | outcome [10]

COc1nccnc1NS(=O)(=O)c1ccc(N)cc1
inactive: Potency [1] | outcome [2] | outcome [3] | outcome [4] | Potency [5] | Potency [6] | activity change, positive = activation [7] -1.96% [at 42.5 µM] | outcome [8] | Potency [9] | outcome [10]

Cc1c(I)c(=O)n(-c2ccccc2)n1C
inactive: Potency [1] | outcome [2] | outcome [3] | outcome [4] | Potency [5] | Potency [6] | activity change, positive = activation [7] 2.79% [at 42.5 µM] | outcome [8] | Potency [9] | outcome [10]

CC/C=C\CC1=C(C)CCC1=O
inactive: Potency [1] | outcome [2] | outcome [3] | outcome [4] | Potency [5] | Potency [6] | activity change, positive = activation [7] -10.1% | outcome [8] | Potency [9] | outcome [10]

CC(C)(C)c1n[nH]c(=S)n(N)c1=O
inactive: Potency [1] | outcome [2] | outcome [3] | outcome [4] | Potency [5] | Potency [6] | activity change, positive = activation [7] -1.28% | outcome [8] | Potency [9] | outcome [10]

CC(=O)/C=C/C1C(C)=CCC(C)C1(C)C (centres undefined)
inactive: Potency [1] | outcome [2] | outcome [3] | outcome [4] | Potency [5] | Potency [6] | activity change, positive = activation [7] -6.15% | outcome [8] | Potency [9] | outcome [10]

CCOc1cc(NC(C)=O)ccc1C(=O)OC
inactive: Potency [1] | outcome [2] | outcome [3] | outcome [4] | Potency [5] | Potency [6] | activity change, positive = activation [7] -6.13% [at 42.5 µM] | outcome [8] | Potency [9] | outcome [10]

CC(=O)N[C@@H](CCC(=O)O)C(=O)O
inactive: Potency [1] | outcome [2] | outcome [3] | outcome [4] | Potency [5] | Potency [6] | activity change, positive = activation [7] 5.46% [at 42.5 µM] | outcome [8] | Potency [9] | outcome [10]
